MBNL1-CUG inh = blocks human MBNL1 binding to CUG repeat RNA; Q9NR56; TR-FRET MBNL1-His/biotin-(CUG)12 binding, 665/545 ratio; Potency, µM (top dose mostly 57.5 µM), for inactives: at the highest dose activity change, negative = inhibition, most hits filed as inhibitors; 0.036% of 280,000 active; AID 2675; active = well fitted inhibition curve with a large enough effect in the signal ratio, with a control signal flat, not every such curve was filed as active; inconclusive = small, poorly fitted or top-dose-only effect, or effect the other way, or a change in a side signal; inactive = no such curve, though single readings can be large or run the other way; the % refers to the signal ratio
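Inhibition of protein-RNA binding appears as loss of TR-FRET between terbium anti-His antibody on MBNL1-His and streptavidin-XL665 on biotin-(CUG)12. Activity is normalized to buffer-only and uninhibited-complex controls.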
Tb PFK inh = inhibitors of T. brucei phosphofructokinase. O15648. T. brucei PFK, ADP-Glo luminescence. Potency, µM (top dose mostly 57.5 µM), without a hit: at the highest dose activity, negative = inhibition, most hits filed as inhibitors. 0.17% of 330,000 active;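 also: 0% = uninhibited 1x PFK enzyme wells and -100% = no-enzyme wells; nearly all actives have a fitted effect of over 60% in size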
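Activity is normalized to no-enzyme wells (full inhibition) and 1.25 nM enzyme wells (no inhibition). Reaction: 0.5 mM F6P, 0.1 mM ATP, 45 min RT, ADP-Glo luminescence; concentration-response curves fitted and classed by quality.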
IMPase Li cell = IMPase inhibition in cells with lithium potentiation | Potency, µM (series often up to 59.4 µM), without a hit: at the highest dose activity, negative = IMPase inhibition, hits mostly inhibitors | CHO-M1 cells, IP1 TR-FRET (IP-One), carbachol + lithium | 0.35% of 210,000 active | AID 1457;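 also: IP1 builds up when IMPase is blocked and the TR-FRET signal falls; plate controls were basal vehicle for no effect and high inhibitor control for full effect; nearly all actives have a fitted effect of over 50% in size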
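Concentration–response in CHO-M1 cells, lithium-potentiated; 30 min at 37C. IP1 detected by competitive TR-FRET after 10 min lysis at RT. Hill-fitted AC50.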
NPSR antag = blocks cAMP signaling of the human neuropeptide S receptor; CHO-NPSR cells, cAMP TR-FRET, antagonist mode; Q6W5P4; 1% of 220,000 active; Potency, µM (highest dose often 38.3 µM), inactives show top-dose activity change, negative = inhibition, actives largely listed as inhibitors; also: nearly all actives have a fitted effect of over 50% in size
Target sequence (Q6W5P4 whole entry, looked up): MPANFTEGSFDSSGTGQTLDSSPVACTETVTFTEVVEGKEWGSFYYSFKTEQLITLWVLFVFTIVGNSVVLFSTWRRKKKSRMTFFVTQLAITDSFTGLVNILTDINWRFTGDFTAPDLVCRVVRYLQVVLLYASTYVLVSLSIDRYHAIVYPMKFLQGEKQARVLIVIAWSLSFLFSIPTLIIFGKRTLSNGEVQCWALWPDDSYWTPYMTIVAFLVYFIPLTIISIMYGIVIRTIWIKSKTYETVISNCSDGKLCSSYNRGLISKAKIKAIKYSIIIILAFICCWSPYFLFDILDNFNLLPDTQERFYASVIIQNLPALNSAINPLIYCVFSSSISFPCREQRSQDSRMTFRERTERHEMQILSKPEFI
RGS12 GoLoco inh = blocks human Gai1 binding to RGS12 GoLoco peptide, red readout. Potency, µM (doses to about 61.6 µM), for the others: at the highest dose activity, negative = inhibition, most hits filed as inhibitors. AID 880. Gai1:RGS12 GoLoco peptide FP, rhodamine, 10 min. 0.44% of 230,000 active; active = well fitted inhibition curve with a large enough effect, not every such curve was filed as active; inactive = no such curve, though single readings can be large or run the other way; also: nearly all actives have a fitted effect of over 30% in size
Target sequence (P63096 whole entry, looked up): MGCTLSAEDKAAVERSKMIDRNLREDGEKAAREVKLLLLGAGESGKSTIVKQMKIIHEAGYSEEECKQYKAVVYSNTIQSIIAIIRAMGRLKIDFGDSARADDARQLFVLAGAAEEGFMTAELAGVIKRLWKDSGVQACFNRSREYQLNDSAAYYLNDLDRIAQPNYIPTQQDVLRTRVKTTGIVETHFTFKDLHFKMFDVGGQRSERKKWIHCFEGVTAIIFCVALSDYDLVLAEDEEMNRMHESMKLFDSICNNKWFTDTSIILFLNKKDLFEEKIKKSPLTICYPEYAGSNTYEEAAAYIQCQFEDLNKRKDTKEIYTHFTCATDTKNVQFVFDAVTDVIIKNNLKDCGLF
Numbers without * were called inactive; ? = inconclusive; / = not tested or not shown; [ ] = remark or other dose. Shown is part of a subset that was picked to be rich in hits. Unless noted, calls follow the shape of the dose curve; as a rule, active = well fitted curve in the direction sought with a large enough effect; inconclusive = small, poorly fitted or top-dose-only effect, or another doubt; inactive = no such curve, though single readings can be large; an effect the other way counts as inactive or inconclusive. Unless noted, % is scaled to controls: 0 for no effect and ±100 for the full control effect; potency is read from the fitted curve at half-maximal effect.

SMILES	MBNL1-CUG inh	Tb PFK inh	IMPase Li cell	NPSR antag	RGS12 GoLoco inh
Cc1ccc(-n2c(=S)[nH]c3c(oc4ccccc43)c2=O)cc1	-14%	0%	/	?	/
COCc1ccc(O)c2ncccc12	12%	1%	23%[38.3 µM]	4µM*	9%
CCCCC1=CC2=C(c3ccco3)C(=O)C(C)(OC(=O)c3ccc(OC)cc3)C(=O)C2=CN1C1CCCCC1 (stereo not drawn)	49%	-9%	5%	10µM*	3%[14.2 µM]
Cc1cccc(C(=O)Nc2sc(-c3ccccc3)cc2C(=O)O)c1	-3%	3%	/	13µM*	3%
COCCCn1c(SC(C)C(=O)Nc2c(C)n(C)n(-c3ccccc3)c2=O)n[nH]c1=O (stereo not drawn)	/	1%	/	/	/
Cc1c(CCOC(=O)CC23CC4CC(CC(C4)C2)C3)sc[n+]1CC(=O)c1ccc(Br)cc1	-5%	/	2%[38.3 µM]	10µM*	7%
CS(=O)(=O)c1ccc(Cl)c(NC(=O)COc2ccc3c(c2)CCC3)c1	/	-3%	/	/	/
O=C(COC(=O)c1cc(-c2ccc(Cl)s2)nc2ccccc12)NCc1ccco1	?	9%	?	?	2%
CSc1ccccc1-c1n[nH]c(=S)o1	?	-8%	10µM*	4µM*	11%
CCOc1ccc2cc(C(=O)c3ccccc3)c(=O)oc2c1	/	0%	25µM*	-13%	-8%
Cc1nn(-c2ccc(Cl)cc2)c2sc(C(=O)c3c(N)n(C)c(=O)n(C)c3=O)cc12	2%	1%	13µM*	9%[46.1 µM]	19%
CC(C)/C(=N\NC(=O)Nc1ccccc1)c1ccccc1	-16%	3%	-8%[38.3 µM]	-17%[46.1 µM]	1%
O=[N+]([O-])c1ccc(Cl)cc1Cl	/	/	-6%	/	-1%
Cc1ccnc(N2C(=O)c3cccc4c([N+](=O)[O-])ccc(c34)C2=O)c1	?	-3%	28%	10µM*	-3%
O=C(Cn1cc2c(n1)CCCC2)NCc1ccccn1	?	1%	19%[38.3 µM]	?	16µM*
CCCCCCCCOC(=O)c1c(CSC(=N)N)n(C)c2cc(Br)c(OC(C)=O)cc12	6%	1%	/	?	0%
COc1cccc(NC(=O)CSc2nc3c(c(-c4ccco4)c2C#N)CCCC3)c1	-11%	1%	11µM*	-4%[46.1 µM]	50%
CC(C)(C)C1CCC(OC(=O)C[N+]2(C)CCCCC2)CC1 (stereo not drawn)	-4%	1%	13%	-7%	8.9µM*
C=CCN1C=CC(=C/C=C(/C#N)C(=O)OCC)C=C1	?	-9%	26%	10µM*	9%
N#Cc1sc2nc(-c3cccs3)cc(-c3ccccc3)c2c1N	29%	-2%	10µM*	-9%[46.1 µM]	29%
Cc1[nH]c(=O)[nH]c1C(=O)CCCCC(=O)OCC(=O)Nc1ccccn1	0.045µM*	-4%	-12%[38.3 µM]	-2%[46.1 µM]	4%
COc1ccc(S(=O)(=O)N2CCC(C(=O)NCc3ccncc3)CC2)cc1OC	0%	-5%	/	/	/
CCN(CC(=O)NC1CCS(=O)(=O)C1)S(=O)(=O)c1cc(C)ccc1C (stereo not drawn)	/	-1%	/	/	/
CC[n+]1c(C)sc2c(C)cc(C)cc21	0%	5%	27%[38.3 µM]	-6%[46.1 µM]	2.5µM*
COc1ccc(-c2nc(-c3ccccc3)c(-c3cc([N+](=O)[O-])ccc3C)[nH]2)cc1OC	0%	3%	28%[38.3 µM]	7.9µM*	29%
SMILES	MBNL1-CUG inh	Tb PFK inh	IMPase Li cell	NPSR antag	RGS12 GoLoco inh
CCc1ccc(C(=O)CSC2=C(C#N)C(c3ccco3)C(C(C)=O)=C(C)N2)cc1 (stereo not drawn)	?	5%	19%[38.3 µM]	?	24%
COc1cc(OC)cc(C(=O)O/N=C(\N)c2ccccn2)c1	-1%	-1%	/	-5%	-13%
CCN(CC)C(=O)c1nc[nH]c1C(=O)N1CCN(c2ccccc2)CC1	/	6%	/	/	/
Cc1nc2ccccc2nc1SCC(=O)N1CCC(C)CC1	36%	1%	13µM*	?	-14%
CC[C@]1(O)C[C@H]2CN(CCc3c([nH]c4ccccc34)[C@@](C(=O)OC)(c3cc4c(cc3OC)N(C=O)[C@H]3[C@@](O)(C(=O)OC)[C@H](OC(C)=O)[C@]5(CC)C=CCN6CC[C@]43[C@@H]65)C2)C1	/	/	/	/	2%
CC1C=C[C@@H]2[C@H](C1)C(=O)N(Cc1ccccc1)[C@H]2c1ccccc1Br (stereo partly drawn)	/	/	18%	/	6%
O=c1c2c3nc4ccccc4nc3n(Cc3ccccc3)c2ncn1Cc1ccco1	37%	2%	12%[38.3 µM]	10µM*	115%
O=C(N/N=C/c1ccc([N+](=O)[O-])o1)c1ccc(O)cc1	?	-5%	28%	13µM*	12%
COc1ccc(CNC[C@@H](CCCCN(C)Cc2ccc(OC)cc2)N2C[C@H](c3ccccc3)N(CCc3ccc(Cl)c(Cl)c3)C(=O)C2=O)cc1	-11%	-2%	18%	?	13%
O=C(/C(=C/O)N=Nc1ccccc1)c1ccc(Cl)cc1	2%	-2%	25%	?	-4%
Cc1n[nH]c(=S)c2nn(-c3cccc(Cl)c3)c(C)c12	27%	0%	?	25%[46.1 µM]	21%
COC(=O)c1ccc(C(=O)OC)c(NC(=O)CSc2n[nH]c(N)n2)c1	/	2%	/	/	/
C[N+](C)(C)CCCCCCC(=O)/C=N/O	9%	2%	0%	18%	1.8µM*
Cc1ccc(N=N/C(=C\O)C(=O)c2ccc(Cl)cc2)cc1	-1%	3%	22%	7.9µM*	11%
OCCNc1c2ccccc2nc2c(F)c(F)c(F)c(F)c12	19%	3%	-4%	-31%	0%
CCc1nc(C)cc2c1sc1ccccc12	4%	-4%	/	-2%	-1%
CCn1c(CSc2nnc(-c3ccncc3)n2CCOC)nc2cc(C(=O)O)ccc21	5%	7%	-2%	6%	11µM*
Cc1noc(C)c1-c1nccc(NCc2ccccc2)n1	/	/	23%	/	7.1µM*
Cc1ccc(S(=O)(=O)Nc2cccc3ncccc23)s1	16%	3%	28%[38.3 µM]	2µM*	18%
O=C(CCC(=O)N1CCOCC1)NCCc1ccccc1	/	0%	/	/	/
Cc1cc(C)nc(SCC(=O)N/N=C/c2cccn2-c2cccc(C(F)(F)F)c2)n1	11%	-3%	0%[38.3 µM]	-26%[46.1 µM]	-34%
CCN(CC)C(=O)CSc1nc2c(sc(=S)n2-c2ccccc2)c(=O)n1Cc1ccco1	9%	1%	10%[38.3 µM]	10µM*	2%
O=C(O)CCCNc1cc(N2CCC3(CC2)OCCO3)c2noc3c2c1C(=O)c1ccccc1-3	?	-7%	109%[38.3 µM]	10µM*	126%
Cc1ccc(C2CC(c3cccs3)=NN2C(=O)c2ccc(Br)o2)cc1 (stereo not drawn)	40%	5%	-1%[38.3 µM]	10µM*	26%
Cc1ccc(NC(=O)C(=O)Nc2ccc(C)cn2)nc1	-1%	-3%	0%	-5%	3%
COc1ccc(S(=O)(=O)N(C)c2ccc(C(=O)NCc3ccccn3)cc2)cc1	5%	0%	/	/	/

Screening data (PubChem)
